# Data as given in PubChem BioAssay (NCI).
# Compounds without any hit were thinned out: in the full panel of roughly 83,000, 20% have a hit.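 Interpretation: 100, growth as untreated; towards 0, rising growth inhibition; 0, no net growth; 0 to -100, cell death. Compounds scoring below 10 were considered active.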 Active and inactive are the calls of the source.
# Test system: SK-MEL-5 melanoma
# Assay: NCI-60 one-dose screen, 48 h (100 = growth as untreated, 0 = no growth, -100 = all killed)
# Conditions: 10 µM unless noted
# Protocol: Growth inhibition of the SK-MEL-5 human tumor cell line is measured as a screen for anti-cancer activity. Cells are grown in 96 well plates and exposed to the test compound for 48 hours. Compounds are tested at a single concentration, which is 10^-5 M for most compounds. The reported endpoint is percent growth (GI% or GIPRCNT), where numbers from 0 - 100% represent growth inhibition, and numbers from -100% - 0 represent cell death. For example, a value of 40 represents 60% growth inhibition. A value of 0 means no net growth occurred over the course of the experiment. A value of -40 indicates 40% of cells at the beginning of the experiment died by the end of the experiment. A value of -100 means all cells are dead at the end of the experiment.
# NCI-60 Human Tumor Cell Lines Screen was performed using the standard one-dose NCI protocol, which is described in more detail at https://dtp.cancer.gov/discovery_development/nci-60/default.htm.
# Compounds with GIPRCNT values below 10 were considered active. Activity score was based on GIPRCNT using the following formula: […]
# Score is 0 for GIPRCNT values of 100 or above, 50 for GIPRCNT values of 0, and 100 for GIPRCNT values of -100.
row,SMILES,growth
1,Nc1nnc2cc(F)ccc2n1,114% (inactive)
2,Oc1cccnc1CN1CCCC1,99.8% (inactive)
3,CN1CCCN(C(c2ccccc2)c2ccc(Cl)cc2)CC1 (stereo not given),94.8% (inactive)
4,C/C(O)=C(/C=N/C(=S)Nc1ccccc1)C(=O)Nc1ccccc1C,93.9% (inactive)
5,CC(=O)N=c1ccc2nc3c(cc(N)c4ccccc43)oc-2c1,-100% (active)
6,CC(=O)N(CCCCCCN(C(C)=O)C(C)=O)C(C)=O,104% [100 µM] (inactive)
7,CN(C)c1ncnc2c1cnn2C,97.2% (inactive)
8,NNC(=O)c1ccccc1N,107% (inactive)
9,C=CCc1cc(OC)c(O)c(OC)c1,99.8% (inactive)
10,C/C(Cc1ccccc1)=N\O,99.4% (inactive)
11,CN(C)CCOC(=O)Nc1ccc(Cc2ccc(NC(=O)OCCN(C)C)cc2)cc1,54.8% [100 µM] (inactive)
12,CCNCC(C)(C)O,97.3% (inactive)
13,COc1cc(OC)c2cc(C(=O)c3ccc(C#N)cc3)c(=O)oc2c1,97.6% (inactive)
14,CCN(CC)CCOC(=O)Nc1c(C(C)C)cccc1C(C)C,95.7% (inactive)
15,O=S1(=O)c2ccccc2Oc2ccccc21,108% (inactive)
16,OCC1CCC(O)C(CO)N1 (stereo not given),108% (inactive)
17,CCOC(=O)CSCCC#N,111% (inactive)
18,O=C(Oc1ccccc1Cl)c1ccc(Cl)cc1Cl,102% (inactive)
19,Nc1cc2c(cc1Cl)C(=O)c1ccccc1C2=O,91.9% (inactive)
20,Nc1ccccc1SC1CC(=O)N(c2ccc(Cl)c(Cl)c2)C1=O (stereo not given),104% (inactive)

row,SMILES,growth
1,CCCCCCCCNC(=O)C(C)C,103% (inactive)
2,NC(CO)(CO)c1ccccc1,97.9% (inactive)
3,N#Cc1ccc(OC(=O)Nc2cc(Cl)cc(Cl)c2)cc1,-94.3% [100 µM] (active)
4,OC(CCN1CCCCC1)(c1ccccc1)c1ccccc1,97.4% (inactive)
5,COC1CC(OC(=O)c2ccc([N+](=O)[O-])cc2)C(COC(=O)c2ccc([N+](=O)[O-])cc2)O1 (stereo not given),95.7% (inactive)
6,C=CCC(OC(C)=O)c1ccc(C(C)C)cc1 (stereo not given),117% (inactive)
7,O=C(OCc1ccccc1)n1nnc2ccccc21,105% (inactive)
8,CCN(C(=O)Nc1ccccc1Cl)c1ccccc1,101% (inactive)
9,CC(O)C(F)(F)C(F)(F)C(F)(F)F (stereo not given),101% (inactive)
10,COc1ccc(C(=O)/C(=N/Nc2ccccc2)c2ccc(OC)cc2)cc1,98.1% (inactive)
11,CCc1ccccc1C(=O)N(CC)CC,104% (inactive)
12,CCOC(=O)N[C@H]1CCc2cc(OC)c(OC)c(OC)c2-c2ccc(SC)c(=O)cc21,-51.3% (active)
13,CC12CCC3c4ccc(O)cc4CCC3C1CCC2=O (stereo not given),101% (inactive)
14,COC1OC(COC(C)=O)C(OC(C)=O)C(OC(C)=O)C1OC(C)=O (stereo not given),117% (inactive)
15,CCCCCCCCCCCCCCCCOc1ccccc1NC(=O)CC(C)=O,96.2% (inactive)
16,CCOc1ccccc1NC(=O)CCl,71.2% (inactive)
17,CN(C)c1ccc2c(N(C)C)cc(N(C)C)nc2c1,100% (inactive)
18,c1ccc2c(NCCCN3CCN(CCCNc4c5ccccc5nc5ccccc45)CC3)c3ccccc3nc2c1,-70.3% [100 µM] (active)
19,CCOC(=O)Nc1nccs1,99.5% (inactive)
20,C=CC(=O)OC1CCC(C(C)(C)CC)CC1 (stereo not given),104% (inactive)
